Reference: article PMC4336329 (PLoS ONE, 2015)
Hit rate of the full screen: of about 310,000 compounds, about 14,000 (4.5%) showed an effect of 50% or more. Effects have a minus sign here. This excerpt belongs to a sample that is enriched for strong results.

target: human ether-à-go-go-related gene (hERG) potassium channel (human, UniProt Q12809); experiment: primary screen, population patch clamp on CHO cells stably expressing hERG; higher = less effect of the substance
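Note: peak tail current of the secondary pulse compared with the same well before compound.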

human ether-à-go-go-related gene (hERG) potassium channel, sequence (Q12809 whole entry, looked up): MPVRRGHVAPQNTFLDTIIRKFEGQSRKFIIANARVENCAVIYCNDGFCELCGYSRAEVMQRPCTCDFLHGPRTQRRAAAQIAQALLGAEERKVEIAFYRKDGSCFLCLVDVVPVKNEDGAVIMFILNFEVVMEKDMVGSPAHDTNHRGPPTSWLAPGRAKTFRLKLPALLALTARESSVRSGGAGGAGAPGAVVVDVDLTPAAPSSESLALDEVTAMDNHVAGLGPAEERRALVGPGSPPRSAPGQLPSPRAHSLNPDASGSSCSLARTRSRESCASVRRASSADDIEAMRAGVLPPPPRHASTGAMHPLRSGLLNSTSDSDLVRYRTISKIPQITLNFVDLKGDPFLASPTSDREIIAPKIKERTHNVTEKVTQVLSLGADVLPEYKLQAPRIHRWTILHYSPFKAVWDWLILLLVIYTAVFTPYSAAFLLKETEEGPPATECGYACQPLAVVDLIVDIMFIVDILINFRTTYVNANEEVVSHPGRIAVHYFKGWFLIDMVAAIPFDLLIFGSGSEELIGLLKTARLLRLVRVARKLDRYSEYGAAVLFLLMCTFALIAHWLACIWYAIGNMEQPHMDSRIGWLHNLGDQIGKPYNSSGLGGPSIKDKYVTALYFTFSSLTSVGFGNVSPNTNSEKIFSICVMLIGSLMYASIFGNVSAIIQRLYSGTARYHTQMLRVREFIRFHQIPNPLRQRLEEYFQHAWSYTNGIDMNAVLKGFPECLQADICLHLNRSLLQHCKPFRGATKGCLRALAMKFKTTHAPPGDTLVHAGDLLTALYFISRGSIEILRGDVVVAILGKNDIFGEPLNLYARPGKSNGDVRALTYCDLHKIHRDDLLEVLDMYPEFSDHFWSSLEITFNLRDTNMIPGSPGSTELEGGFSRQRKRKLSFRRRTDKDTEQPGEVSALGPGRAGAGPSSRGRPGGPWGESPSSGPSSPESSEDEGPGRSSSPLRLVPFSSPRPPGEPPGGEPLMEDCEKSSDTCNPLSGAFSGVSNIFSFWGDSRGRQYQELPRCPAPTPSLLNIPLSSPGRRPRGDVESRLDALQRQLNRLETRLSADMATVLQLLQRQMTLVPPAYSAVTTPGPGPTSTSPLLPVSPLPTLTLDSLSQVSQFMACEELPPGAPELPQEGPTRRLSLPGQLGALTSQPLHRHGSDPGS

| SMILES | hERG current change (%, negative = inhibition) at 10uM [%] |
| --- | --- |
| CCc1cc2c(=O)n(Cc3ccccc3)c(SC3CCOC3=O)nc2s1 (centres unmarked) | -80.4 |
| COC(=O)c1ccc(Oc2c(C)oc3cc(OCc4cnn(-c5ccccc5)c4)ccc3c2=O)cc1 | 1.08 |
| CCOC(=O)c1ccc(NC(=S)NC2CCCC2)cc1 | -7.86 |
| O=S(=O)(c1ccc(F)cc1)N1CCN=C1SCc1cccnc1 | -27.6 |
| O=C(c1ccco1)N1CCN(C(=S)NC2CC3CCC2C3)CC1 (centres unmarked) | -67.3 |
| COCCCNC(=O)c1cc(Sc2ccc(F)cc2)nc2ccccc12 | -26.9 |
| CN(CC(=O)Nc1cccc(F)c1)C(=O)C1CC(=O)N(Cc2ccco2)C1 (centres unmarked) | -8 |
| O=C(O)c1cccc(S(=O)(=O)N2CCCC(c3nc4c(nnn4Cc4ccc(F)cc4)c(=O)[nH]3)C2)c1 (centres unmarked) | -15.3 |
| CN(Cc1ccc(OCC(O)CN(C)Cc2ccccc2)cc1)Cc1nccn1C (centres unmarked) | -4.14 |
| CC(C)(C)NC(=O)COc1ccc(CNc2ccc3[nH]c(=O)[nH]c3c2)cc1 | -1.87 |
| Cc1cccc(OCC(=O)Nc2cc(S(=O)(=O)N3CCCCC3)ccc2N2CCN(C)CC2)c1 | -63 |
| O=C(O)C(=O)O.c1ccc(-c2ccccc2OCCCN2CCCCC2)cc1 | -74.6 |
| COc1ccc(N2CCN(C(=O)c3ccc(OCc4c(C)noc4C)c(OC)c3)CC2)cc1 | 6.01 |
| Cc1cc(O)c(C=Nc2ccc(N3CCOCC3)cc2)c(C)c1Cl | 18.5 |
| Cc1c(N=C/C=C/c2ccccc2)c(=O)n(-c2ccccc2)n1C | 11.1 |
| O=C(COc1ccccc1Cl)NC(=O)NC1CCCCC1 | 5.11 |
| O=C(NCC(c1cccnc1)N1CCN(c2ccc(F)cc2)CC1)OCc1ccccc1 (centres unmarked) | -56.8 |
| Cc1ccccc1-c1nc(CN2CCC(C(=O)NC3CCCCC3)CC2)c(C)o1 | -67.7 |
| Cc1c(CCC(=O)O)c(=O)oc2cc(OCc3ccccc3F)ccc12 | 27.4 |
| CC(C)CC(=O)Nc1ccnn1C1CCN(C(=O)c2ccc(Cl)cc2F)CC1 | -30.4 |
| C=CCSc1nc2ccccc2n2cnnc12 | -18.5 |
| CCOC(=O)N1CCC(NC(=O)CS(=O)(=O)Cc2nc(-c3ccc(OC)cc3)oc2C)CC1 | 13.3 |
| COc1ccc(CNc2nc3ccccc3n2CCN2CCOCC2)cc1 | -64.6 |

| SMILES | hERG current change (%, negative = inhibition) at 10uM [%] |
| --- | --- |
| CC(C)[N+]12CCC(CC1)C(C(O)(c1ccccc1)c1ccccc1)C2.[I-] (centres unmarked) | 16.9 |
| CCOc1ccccc1N1CCN(C(=O)c2ccccc2)CC1 | 11 |
| CCCn1c(CN(C)Cc2ccccc2)nc2c1c(=O)n(C)c(=O)n2C | -23.4 |
| COC(=O)c1ccc(N2CCN(S(=O)(=O)c3ccc(Br)cc3)CC2)c([N+](=O)[O-])c1 | 10.6 |
| Cc1ccccc1OCC(O)CN1CCN(C)CC1.Cl (centres unmarked) | -0.704 |
| CCc1ccc(-c2csc3ncn(CC(=O)NCc4ccco4)c(=O)c23)cc1 | -4.39 |
| COc1ccc(C(CC(=O)Nc2cc(OC)cc(OC)c2)n2cccc2)cc1 (centres unmarked) | 2.58 |
| COC(=O)c1ccc(NC(=O)c2ccccc2N(C)S(=O)(=O)c2ccccc2)cc1 | 16.3 |
| Br.COc1ccc(C(=O)Cn2c(=N)n(C)c3ccccc32)cc1 | -28.8 |
| Cc1nnc2ccc(N3CCN(C(=O)c4ccccc4)CC3)nn12 | -0.844 |
| CCN(CC)S(=O)(=O)c1ccc(N2Cc3ccccc3C2=N)cc1 | -40.5 |
| O=C(NCCN1CCOCC1)c1ccc(Cl)c([N+](=O)[O-])c1 | 16.5 |
| Fc1ccc2nc(C3CCCCN3Cc3nc(CC4CC4)no3)[nH]c2c1 (centres unmarked) | 0.821 |
| O=C(Cc1ccccc1)N/N=C/c1ccc(S(=O)(=O)[O-])o1 | 26.2 |
| Cc1ccccc1N1CCN(C(=O)CN2C(=O)c3ccccc3C2=O)CC1 | -11.8 |
| OCC1(CCCc2ccccc2)CCN(Cc2cnc(N3CCOCC3)s2)CC1 | -58.3 |
| CN1CCN(C(=O)C2=C[C@H](c3coc4ccccc4c3=O)C[C@H](OCc3ccc(CO)cc3)O2)CC1 | -41.1 |
| OCC1(Cc2ccccc2)CCN(Cc2cccc(F)c2F)CC1 | -11.3 |
| CCOC(=O)CC(=O)CSc1ccc2nnc(-c3ccccc3)n2n1 | -71.7 |
| Cl.OC(COCC1COc2ccccc2O1)CN1CCc2ccccc2C1 (centres unmarked) | -64.9 |
| Fc1cccc(CNc2ncnc3ccc(-c4ccc5c(c4)OCO5)cc23)c1 | -31 |
| CCCCn1c(CN(C)Cc2ccccc2)nc2c1c(=O)n(C)c(=O)n2C | -39.9 |
| O=C(O)C(=O)O.O=C(c1ccccc1F)N1CCN(Cc2ccc3c(c2)OCO3)CC1 | 6.48 |

| SMILES | hERG current change (%, negative = inhibition) at 10uM [%] |
| --- | --- |
| N#C/C(=C/c1ccc(-c2cc([N+](=O)[O-])ccc2Cl)o1)C(N)=O | 1.62 |
| CC(/C=C1\SC(=S)N(CCCC(=O)Nc2ccc(C(=O)O)c(O)c2)C1=O)=C\c1ccccc1 | 7.47 |
| Cn1c(=O)c2c(nc(CN3CCN(C(=O)c4ccco4)CC3)n2Cc2ccc(F)cc2)n(C)c1=O | -44.8 |
| COc1ccccc1-c1nnc(NC(=O)C2=COCCO2)o1 | 14.3 |
| O=C1CC(c2ccccc2)CC(=NCCO)/C1=C(\O)CCCN1C(=O)c2ccccc2C1=O (centres unmarked) | -71.9 |
| Cn1c(=O)c2c(nc(CN3CCN(c4cccc(Cl)c4)CC3)n2CCc2ccccc2)n(C)c1=O | -20.1 |
| Cc1cnc(CN2CCc3c([nH]c4ccccc34)C2CC(C)C)[nH]1 (centres unmarked) | -45.1 |
| COc1cc(-c2[nH]ncc2CN2CCN(Cc3cccs3)CC2)cc(OC)c1OC | -50.3 |
| O=C1CCc2cc(S(=O)(=O)N3CCN(Cc4ccc5c(c4)OCO5)CC3)ccc2N1 | -70.1 |
| COC(=O)c1ccccc1NC(=O)NCc1ccccn1 | -6.01 |
| Cc1ccc(CN2CCN(Cc3ccccc3F)CC2)cc1.O=C(O)C(=O)O | -12.2 |
| Cn1c(=O)n(Cc2ccccc2F)c2ccccc21 | -16.3 |
| CCN(CC)S(=O)(=O)c1ccc(N2CCOCC2)c(NC(=O)c2cccc3ccccc23)c1 | 7.99 |
| CCN1CCN(S(=O)(=O)c2ccc(Cl)c(C(=O)N(C)Cc3ccc(F)cc3)c2)CC1 | -25.1 |
| CCCNS(=O)(=O)c1ccc(OCC(=O)NCc2ccc3c(c2)OCO3)cc1 | -23.8 |
| Cc1cc(C)c(NC(=O)COC(=O)CCn2c(C)csc2=O)c(C)c1 | -10.6 |
| COc1cccc(CN2CCN(C(=O)Nc3ccc([N+](=O)[O-])cc3)CC2)c1 | -57.2 |
| CCCC#CCN1CCN(C23CC4CC(CC(C4)C2)C3)CC1 | -16.1 |
| CN(C)S(=O)(=O)c1ccc(NC(=O)CSc2nc3ccccc3n2-c2ccccc2)cc1 | 24.2 |
| CN(C)S(=O)(=O)c1ccc(NC(=O)CN2CCN(c3ccccn3)CC2)cc1 | 13.9 |
| O=c1[nH]nc(Sc2ncnc3sccc23)n1CCc1ccccc1 | -18.3 |
| CN1CCN(c2nc(-c3ccco3)cc(C(F)(F)F)n2)CC1 | -62.8 |
| C/C(Cn1nnc2ccccc21)=N\OC(=O)c1cc(F)c(F)cc1Cl | -80.5 |

| SMILES | hERG current change (%, negative = inhibition) at 10uM [%] |
| --- | --- |
| COC(=O)c1cc2cc(OC)ccc2n1C | 0.821 |
| COCCCNCCCCOc1c(Cl)cc(C)cc1Br.O=C(O)C(=O)O | -49.2 |
| CCOC(=O)c1ccc(NC(=O)COc2ccc(CNC3CCCCC3)cc2OC)cc1 | -26 |
| COC(=O)c1[nH]c2cc(OC)ccc2c1NC(=O)CCN1CCN(c2cccc(C)c2C)CC1 | -16.4 |
| Cl.ClCCN1C2=NCCCN2c2ccccc21 | -26.4 |
| O=C(NCc1ccccn1)c1ccc(NS(=O)(=O)c2cccc(Cl)c2)cc1 | 7.73 |
| CCCOc1ccc(C(O)(CCC)CCN2CCCCC2)cc1 (centres unmarked) | -56.1 |
| O=C(Nc1c(F)cc(F)cc1Br)c1cc(S(=O)(=O)N2CCN(c3ccccn3)CC2)ccc1F | -15.9 |
| COc1ccc(CN2CCCC(CO)(Cc3cccc(Cl)c3)C2)cc1OC (centres unmarked) | -63.2 |
| Cc1cc(C(=O)NCCCN2CCN(c3cc(Cl)ccc3C)CC2)n(-c2ccccc2)n1 | -89.2 |
| Cc1ccc2[nH]c(=O)c(CNS(=O)(=O)c3ccccc3)c(-c3ccccc3)c2c1 | 16.2 |
| COc1ccc(NC(=O)N2CCN(c3ccc([N+](=O)[O-])cc3)CC2)cc1OC | -73.2 |
| CCn1c(SCC(=O)Nc2cccc(S(=O)(=O)N(C)c3ccccc3)c2)nnc1C1CC1 | -44.1 |
| CCN1CCN(CCOc2cccc(Cl)c2Cl)CC1.O=C(O)C(=O)O | -3.27 |
| CCOCCCNC(=O)c1ccc2c(c1)N(CC)C(=O)c1ccccc1S2=O (centres unmarked) | 16.2 |
| CCOC(=O)CC(=O)CSc1nc(-c2ccccc2)cc(-c2ccccc2)c1C#N | 10.1 |
| C/C(Cn1nnc2ccccc21)=N/OC(=O)c1c(F)cccc1F | 12.5 |
| COc1ccc(/C=N/NC(=O)c2ccncc2)cc1OC | 15.5 |
| CN(Cc1ccccc1)S(=O)(=O)c1ccc(OCC(=O)NCc2ccccn2)cc1 | -32.6 |
| O=C(CCN1CCN(c2ccccc2)CC1)Nc1ccc(Cl)cc1 | -17.9 |
